How the values were obtained:
Assay in all cases: DAPPL (digital affinity profiling via proximity ligation, sequencing); 10 mM Tris-HCl pH 7.5, 50 mM NaCl, 1 mM DTT, 4% glycerol, room temperature, 30 min; GST-TFs on glutathione beads, 16-mer random dsDNA library, 0.1% formaldehyde crosslink after washing; high values mean tight binding
Conditions in all cases: protein: recombinant; tags: N-terminal GST; dsDNA, one strand shown
GABPA = target: T1, GABPA (Homo sapiens, UniProt Q06546 1-454)
T1 sequence: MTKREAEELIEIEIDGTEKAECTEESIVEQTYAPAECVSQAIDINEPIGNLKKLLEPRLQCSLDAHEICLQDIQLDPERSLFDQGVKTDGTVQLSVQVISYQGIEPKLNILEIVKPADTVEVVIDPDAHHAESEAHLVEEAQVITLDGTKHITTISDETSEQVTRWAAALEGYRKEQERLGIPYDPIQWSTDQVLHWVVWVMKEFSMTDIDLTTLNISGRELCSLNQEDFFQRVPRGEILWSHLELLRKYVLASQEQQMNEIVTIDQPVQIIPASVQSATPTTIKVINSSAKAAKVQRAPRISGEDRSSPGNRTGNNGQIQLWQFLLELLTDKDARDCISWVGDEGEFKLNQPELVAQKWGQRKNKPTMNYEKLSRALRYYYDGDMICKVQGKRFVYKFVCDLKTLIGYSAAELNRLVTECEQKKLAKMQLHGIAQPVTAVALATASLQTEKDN
How it was run: (§1)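 A tag-only sample was pooled with DNA-barcoded human transcription factors that had been expressed in yeast as GST fusions and captured on glutathione beads. The pools were incubated for 30 min at room temperature with 200 nmole of a random double-stranded 16-mer DNA library in Tris/NaCl/DTT/glycerol buffer, then washed, crosslinked with 0.1% formaldehyde, proximity-ligated (BsaI/T4 ligase, 1 h, 37 °C), PCR-amplified and sequenced on an Illumina NextSeq500. Binding signal is each hexamer's read frequency for a factor divided by its frequency for the tag-only sample.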

ELF1 = ELF1 (Homo sapiens, UniProt P32519 1-619)
How it was run: as §1

EHF = target: T2, EHF (Homo sapiens, UniProt Q9NZC4 1-300)
T2 sequence: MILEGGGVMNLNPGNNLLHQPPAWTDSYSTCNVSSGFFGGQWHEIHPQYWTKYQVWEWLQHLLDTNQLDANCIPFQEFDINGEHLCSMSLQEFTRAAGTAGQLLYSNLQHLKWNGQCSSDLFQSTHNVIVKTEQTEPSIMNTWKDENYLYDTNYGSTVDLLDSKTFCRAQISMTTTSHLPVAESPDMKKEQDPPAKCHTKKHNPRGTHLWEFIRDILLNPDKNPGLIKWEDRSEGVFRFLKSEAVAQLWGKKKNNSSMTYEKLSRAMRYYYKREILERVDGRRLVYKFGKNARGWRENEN
How it was run: as §1

ETV5 = ETV5 (Homo sapiens, UniProt P41161 1-510)
How it was run: as §1

ELF4 = ELF4 (Homo sapiens, UniProt Q99607 1-663)
How it was run: as §1

ELK4 = target: T3, ELK4 (Homo sapiens, UniProt P28324-2 1-405)
T3 sequence: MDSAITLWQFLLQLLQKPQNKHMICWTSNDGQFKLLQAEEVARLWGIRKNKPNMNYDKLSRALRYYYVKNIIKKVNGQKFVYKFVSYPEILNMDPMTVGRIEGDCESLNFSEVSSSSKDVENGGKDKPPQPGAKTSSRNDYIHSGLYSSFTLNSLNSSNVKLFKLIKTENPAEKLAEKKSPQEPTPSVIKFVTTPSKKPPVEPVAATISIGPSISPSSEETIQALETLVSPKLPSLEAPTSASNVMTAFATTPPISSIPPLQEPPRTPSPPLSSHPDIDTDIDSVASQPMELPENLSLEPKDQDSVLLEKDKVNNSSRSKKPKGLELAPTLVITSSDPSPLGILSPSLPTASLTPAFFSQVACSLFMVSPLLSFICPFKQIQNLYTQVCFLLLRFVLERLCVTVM
How it was run: as §1

ETV2 = target: T4, ETV2 (Homo sapiens, UniProt O00321 1-342)
T4 sequence: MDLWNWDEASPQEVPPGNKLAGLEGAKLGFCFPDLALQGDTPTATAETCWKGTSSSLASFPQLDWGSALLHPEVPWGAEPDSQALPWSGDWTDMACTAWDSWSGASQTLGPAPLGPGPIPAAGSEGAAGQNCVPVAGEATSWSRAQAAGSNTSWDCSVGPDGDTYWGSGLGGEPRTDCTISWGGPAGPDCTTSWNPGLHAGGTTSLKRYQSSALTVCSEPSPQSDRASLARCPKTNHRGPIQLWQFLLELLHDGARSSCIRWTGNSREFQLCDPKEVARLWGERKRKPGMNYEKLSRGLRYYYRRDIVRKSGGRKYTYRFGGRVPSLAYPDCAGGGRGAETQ
How it was run: as §1

ELF3 = target: T5, ELF3 (Homo sapiens, UniProt P78545 1-371)
T5 sequence: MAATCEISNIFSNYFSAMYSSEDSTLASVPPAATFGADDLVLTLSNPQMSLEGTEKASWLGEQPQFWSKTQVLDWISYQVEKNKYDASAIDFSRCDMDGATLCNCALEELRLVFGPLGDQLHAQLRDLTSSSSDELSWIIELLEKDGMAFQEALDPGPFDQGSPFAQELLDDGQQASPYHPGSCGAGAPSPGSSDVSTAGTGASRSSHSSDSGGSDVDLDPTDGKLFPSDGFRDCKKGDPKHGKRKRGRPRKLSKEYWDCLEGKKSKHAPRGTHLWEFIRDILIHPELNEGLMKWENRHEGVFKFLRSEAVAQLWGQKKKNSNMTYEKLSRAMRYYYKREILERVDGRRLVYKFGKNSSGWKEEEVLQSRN
How it was run: as §1

ETV3L = target: T6, ETV3L (Homo sapiens, UniProt Q6ZN32 1-361)
T6 sequence: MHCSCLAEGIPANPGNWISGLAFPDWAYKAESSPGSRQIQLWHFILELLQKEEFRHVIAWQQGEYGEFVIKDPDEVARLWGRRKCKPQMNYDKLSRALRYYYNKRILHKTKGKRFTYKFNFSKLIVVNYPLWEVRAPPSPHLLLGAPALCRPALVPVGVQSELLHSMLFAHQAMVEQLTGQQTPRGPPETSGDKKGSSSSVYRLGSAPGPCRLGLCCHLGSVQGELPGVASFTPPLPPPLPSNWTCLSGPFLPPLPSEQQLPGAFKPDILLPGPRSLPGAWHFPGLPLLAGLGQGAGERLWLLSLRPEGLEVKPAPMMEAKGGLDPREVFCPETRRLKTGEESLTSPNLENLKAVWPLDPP
How it was run: as §1

ETS2 = target: T7, ETS2 (Homo sapiens, UniProt P15036 1-469)
T7 sequence: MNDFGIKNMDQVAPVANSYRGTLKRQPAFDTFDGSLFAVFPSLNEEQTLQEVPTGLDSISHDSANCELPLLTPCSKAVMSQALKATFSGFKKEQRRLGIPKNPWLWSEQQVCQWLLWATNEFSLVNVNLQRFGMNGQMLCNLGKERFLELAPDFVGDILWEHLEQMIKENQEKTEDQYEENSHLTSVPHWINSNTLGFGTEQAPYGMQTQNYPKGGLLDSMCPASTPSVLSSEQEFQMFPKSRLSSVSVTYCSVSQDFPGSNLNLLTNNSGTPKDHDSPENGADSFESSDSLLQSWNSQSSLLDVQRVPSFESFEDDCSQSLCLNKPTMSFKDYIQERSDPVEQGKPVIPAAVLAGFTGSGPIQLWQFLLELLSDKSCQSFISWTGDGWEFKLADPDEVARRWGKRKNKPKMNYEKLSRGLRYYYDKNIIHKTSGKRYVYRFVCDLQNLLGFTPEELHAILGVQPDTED
How it was run: as §1

ETV7 = target: T8, ETV7 (Homo sapiens, UniProt Q9Y603 1-341)
T8 sequence: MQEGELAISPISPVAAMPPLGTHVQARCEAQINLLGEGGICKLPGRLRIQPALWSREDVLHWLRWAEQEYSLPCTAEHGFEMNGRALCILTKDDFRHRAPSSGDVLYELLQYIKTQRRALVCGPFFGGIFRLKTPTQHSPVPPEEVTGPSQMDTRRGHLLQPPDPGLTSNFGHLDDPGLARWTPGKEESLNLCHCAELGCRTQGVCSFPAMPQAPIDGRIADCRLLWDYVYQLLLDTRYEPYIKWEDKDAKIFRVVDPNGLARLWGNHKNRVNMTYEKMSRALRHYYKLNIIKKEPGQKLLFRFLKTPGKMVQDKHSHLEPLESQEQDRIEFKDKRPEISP
How it was run: as §1

ETV3 = target: T9, ETV3 (Homo sapiens, UniProt P41162-2 1-143)
T9 sequence: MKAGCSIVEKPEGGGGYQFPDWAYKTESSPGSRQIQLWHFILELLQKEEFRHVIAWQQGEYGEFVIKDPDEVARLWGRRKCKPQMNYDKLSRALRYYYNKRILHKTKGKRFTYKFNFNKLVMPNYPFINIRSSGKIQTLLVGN
How it was run: as §1

ELK1 = target: T10, ELK1 (Homo sapiens, UniProt P19419 1-428)
T10 sequence: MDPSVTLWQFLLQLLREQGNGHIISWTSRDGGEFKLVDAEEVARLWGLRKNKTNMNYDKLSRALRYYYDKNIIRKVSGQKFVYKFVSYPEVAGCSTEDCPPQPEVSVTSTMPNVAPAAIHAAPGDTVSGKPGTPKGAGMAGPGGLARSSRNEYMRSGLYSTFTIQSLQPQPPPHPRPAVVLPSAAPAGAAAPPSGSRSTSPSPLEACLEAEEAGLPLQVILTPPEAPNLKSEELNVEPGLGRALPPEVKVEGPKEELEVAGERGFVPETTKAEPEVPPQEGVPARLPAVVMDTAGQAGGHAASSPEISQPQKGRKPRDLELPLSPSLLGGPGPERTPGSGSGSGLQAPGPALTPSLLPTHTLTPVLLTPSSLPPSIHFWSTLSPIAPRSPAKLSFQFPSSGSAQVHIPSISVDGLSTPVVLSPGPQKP
How it was run: as §1

SPIB = SPIB (Homo sapiens, UniProt Q01892 1-262)
How it was run: as §1

FEV = target: T11, FEV (Homo sapiens, UniProt Q99581 1-238)
T11 sequence: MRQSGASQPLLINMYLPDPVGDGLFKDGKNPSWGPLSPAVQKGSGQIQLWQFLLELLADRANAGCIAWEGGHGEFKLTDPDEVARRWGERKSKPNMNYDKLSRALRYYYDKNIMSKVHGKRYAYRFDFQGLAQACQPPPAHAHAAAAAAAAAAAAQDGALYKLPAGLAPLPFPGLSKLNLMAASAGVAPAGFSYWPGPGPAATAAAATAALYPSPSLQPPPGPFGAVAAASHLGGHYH
How it was run: as §1

ETV1 = ETV1 (Homo sapiens, UniProt P50549 1-477)
How it was run: as §1

SPDEF = target: T12, SPDEF (Homo sapiens, UniProt O95238 1-335)
T12 sequence: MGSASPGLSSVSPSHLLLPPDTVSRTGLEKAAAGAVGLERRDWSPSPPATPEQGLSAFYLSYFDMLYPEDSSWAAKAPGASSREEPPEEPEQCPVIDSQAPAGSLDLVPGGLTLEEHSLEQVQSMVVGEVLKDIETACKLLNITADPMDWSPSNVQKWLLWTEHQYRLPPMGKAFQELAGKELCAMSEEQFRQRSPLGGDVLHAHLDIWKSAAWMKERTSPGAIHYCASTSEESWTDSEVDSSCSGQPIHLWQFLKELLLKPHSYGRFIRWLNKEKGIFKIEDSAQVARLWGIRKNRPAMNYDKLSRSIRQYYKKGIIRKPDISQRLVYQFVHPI
How it was run: as §1

ETV6 = ETV6 (Homo sapiens, UniProt P41212 1-452)
How it was run: as §1

Sequence of ETV5 (P41161 whole entry): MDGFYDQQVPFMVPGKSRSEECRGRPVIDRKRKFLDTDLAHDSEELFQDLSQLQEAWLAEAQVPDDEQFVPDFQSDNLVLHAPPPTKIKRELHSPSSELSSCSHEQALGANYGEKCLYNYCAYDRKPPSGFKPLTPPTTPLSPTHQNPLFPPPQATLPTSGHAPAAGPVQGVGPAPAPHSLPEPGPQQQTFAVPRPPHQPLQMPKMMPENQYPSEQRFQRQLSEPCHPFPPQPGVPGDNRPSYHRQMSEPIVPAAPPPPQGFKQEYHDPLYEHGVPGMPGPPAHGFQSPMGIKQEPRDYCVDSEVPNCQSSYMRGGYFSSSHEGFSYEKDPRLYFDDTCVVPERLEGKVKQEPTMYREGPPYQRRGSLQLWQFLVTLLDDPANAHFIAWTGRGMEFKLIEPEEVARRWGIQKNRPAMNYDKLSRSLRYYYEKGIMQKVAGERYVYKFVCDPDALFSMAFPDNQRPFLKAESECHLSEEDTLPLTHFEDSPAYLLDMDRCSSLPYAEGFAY
Sequence of ELF1 (P32519 whole entry): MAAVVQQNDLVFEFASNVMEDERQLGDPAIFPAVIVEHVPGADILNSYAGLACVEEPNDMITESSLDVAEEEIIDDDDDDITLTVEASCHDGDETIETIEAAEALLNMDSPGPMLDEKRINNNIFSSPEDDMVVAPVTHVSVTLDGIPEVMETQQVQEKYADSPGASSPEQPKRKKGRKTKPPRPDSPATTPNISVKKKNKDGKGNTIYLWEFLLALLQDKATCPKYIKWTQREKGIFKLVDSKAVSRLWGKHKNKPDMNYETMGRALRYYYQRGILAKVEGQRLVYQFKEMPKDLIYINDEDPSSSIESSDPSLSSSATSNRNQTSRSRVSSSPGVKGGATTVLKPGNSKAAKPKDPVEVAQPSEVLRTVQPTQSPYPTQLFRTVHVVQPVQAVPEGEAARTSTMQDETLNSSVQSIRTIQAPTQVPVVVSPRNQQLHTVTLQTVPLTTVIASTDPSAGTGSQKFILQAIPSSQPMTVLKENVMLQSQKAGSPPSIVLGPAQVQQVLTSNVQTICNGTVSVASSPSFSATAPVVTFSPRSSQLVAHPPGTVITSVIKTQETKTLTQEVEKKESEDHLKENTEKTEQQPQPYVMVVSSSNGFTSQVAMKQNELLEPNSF
Sequence of ETV6 (P41212 whole entry): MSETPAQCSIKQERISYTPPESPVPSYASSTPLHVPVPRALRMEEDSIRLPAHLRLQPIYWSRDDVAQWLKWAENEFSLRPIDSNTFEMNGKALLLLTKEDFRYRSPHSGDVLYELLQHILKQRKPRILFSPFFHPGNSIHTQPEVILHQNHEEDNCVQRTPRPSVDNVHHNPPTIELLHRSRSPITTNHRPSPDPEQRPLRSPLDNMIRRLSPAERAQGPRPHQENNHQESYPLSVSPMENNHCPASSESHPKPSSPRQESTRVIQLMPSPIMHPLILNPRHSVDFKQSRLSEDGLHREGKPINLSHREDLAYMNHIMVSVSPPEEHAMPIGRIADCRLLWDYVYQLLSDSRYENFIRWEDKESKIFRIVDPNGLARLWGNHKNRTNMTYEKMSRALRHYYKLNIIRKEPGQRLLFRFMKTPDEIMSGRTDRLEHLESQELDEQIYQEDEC
Sequence of ETV1 (P50549 whole entry): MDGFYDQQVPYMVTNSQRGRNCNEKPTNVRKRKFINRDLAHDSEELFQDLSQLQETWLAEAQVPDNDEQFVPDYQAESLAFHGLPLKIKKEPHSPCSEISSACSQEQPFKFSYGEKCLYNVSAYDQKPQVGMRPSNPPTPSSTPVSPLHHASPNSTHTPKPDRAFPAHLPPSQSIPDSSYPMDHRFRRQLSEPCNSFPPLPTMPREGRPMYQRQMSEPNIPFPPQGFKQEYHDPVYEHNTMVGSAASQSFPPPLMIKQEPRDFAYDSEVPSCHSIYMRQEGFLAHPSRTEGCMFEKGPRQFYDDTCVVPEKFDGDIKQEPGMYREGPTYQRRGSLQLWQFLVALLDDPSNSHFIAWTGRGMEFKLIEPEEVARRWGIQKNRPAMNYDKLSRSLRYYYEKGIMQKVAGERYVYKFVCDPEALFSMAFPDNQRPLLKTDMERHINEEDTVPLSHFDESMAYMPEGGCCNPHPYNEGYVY
Sequence of ELF4 (Q99607 whole entry): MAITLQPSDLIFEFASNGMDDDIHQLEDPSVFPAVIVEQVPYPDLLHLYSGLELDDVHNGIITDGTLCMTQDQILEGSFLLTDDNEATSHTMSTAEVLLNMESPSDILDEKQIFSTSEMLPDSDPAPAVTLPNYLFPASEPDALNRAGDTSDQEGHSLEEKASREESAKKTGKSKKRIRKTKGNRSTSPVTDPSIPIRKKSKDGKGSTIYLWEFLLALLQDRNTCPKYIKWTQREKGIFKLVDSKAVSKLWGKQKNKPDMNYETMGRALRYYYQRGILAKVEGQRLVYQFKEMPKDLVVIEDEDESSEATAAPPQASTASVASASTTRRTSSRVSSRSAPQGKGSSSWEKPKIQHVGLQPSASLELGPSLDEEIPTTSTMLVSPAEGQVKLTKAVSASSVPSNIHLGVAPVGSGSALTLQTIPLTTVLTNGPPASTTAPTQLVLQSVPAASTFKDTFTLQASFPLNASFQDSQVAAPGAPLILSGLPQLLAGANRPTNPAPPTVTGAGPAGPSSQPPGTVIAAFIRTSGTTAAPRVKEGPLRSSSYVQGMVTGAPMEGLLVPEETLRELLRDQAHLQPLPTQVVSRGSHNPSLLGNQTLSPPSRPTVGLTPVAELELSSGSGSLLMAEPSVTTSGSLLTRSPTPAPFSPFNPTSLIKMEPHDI
Sequence of SPIB (Q01892 whole entry): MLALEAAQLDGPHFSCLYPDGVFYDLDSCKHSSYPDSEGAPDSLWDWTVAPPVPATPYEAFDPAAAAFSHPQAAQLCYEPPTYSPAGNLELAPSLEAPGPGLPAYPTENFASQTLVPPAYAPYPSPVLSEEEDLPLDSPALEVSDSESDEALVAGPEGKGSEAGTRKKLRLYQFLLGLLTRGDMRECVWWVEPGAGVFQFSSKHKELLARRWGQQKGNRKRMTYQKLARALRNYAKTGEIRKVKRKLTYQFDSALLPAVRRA

Sequence	binding signal (GABPA)	binding signal (ELF1)	binding signal (EHF)	binding signal (ETV5)	binding signal (ELF4)	binding signal (ELK4)	binding signal (ETV2)	binding signal (ELF3)	binding signal (ETV3L)	binding signal (ETS2)	binding signal (ETV7)	binding signal (ETV3)	binding signal (ELK1)	binding signal (SPIB)	binding signal (FEV)	binding signal (ETV1)	binding signal (SPDEF)	binding signal (ETV6)
CCAAGC	1.06 fold enrichment (6-mer frequency, TF over GST control)	1.04 fold enrichment (6-mer frequency, TF over GST control)	1.02 fold enrichment (6-mer frequency, TF over GST control)	1.09 fold enrichment (6-mer frequency, TF over GST control)	1.07 fold enrichment (6-mer frequency, TF over GST control)	1.03 fold enrichment (6-mer frequency, TF over GST control)	1.02 fold enrichment (6-mer frequency, TF over GST control)	1.2 fold enrichment (6-mer frequency, TF over GST control)	1.01 fold enrichment (6-mer frequency, TF over GST control)	1.03 fold enrichment (6-mer frequency, TF over GST control)	1.06 fold enrichment (6-mer frequency, TF over GST control)	1.03 fold enrichment (6-mer frequency, TF over GST control)						
TCGTCC	1.05 fold enrichment (6-mer frequency, TF over GST control)	1.03 fold enrichment (6-mer frequency, TF over GST control)	1 fold enrichment (6-mer frequency, TF over GST control)	1.01 fold enrichment (6-mer frequency, TF over GST control)		1.15 fold enrichment (6-mer frequency, TF over GST control)		1.08 fold enrichment (6-mer frequency, TF over GST control)			1.08 fold enrichment (6-mer frequency, TF over GST control)	1.04 fold enrichment (6-mer frequency, TF over GST control)	1.1 fold enrichment (6-mer frequency, TF over GST control)	1.06 fold enrichment (6-mer frequency, TF over GST control)	1 fold enrichment (6-mer frequency, TF over GST control)	1.06 fold enrichment (6-mer frequency, TF over GST control)	1.08 fold enrichment (6-mer frequency, TF over GST control)	1.08 fold enrichment (6-mer frequency, TF over GST control)

Source: PMC7862700, “An all-to-all approach to the identification of sequence-specific readers for epigenetic DNA modifications on cytosine”
